Rows were chosen to be rich in hits. Some 14% of all compounds tested hit in one or more screens of this group.
HCV inhibitor: blocks hepatitis C virus. Huh7.5.1 HCVcc-Cre infection, luciferase reporter, 44 h. Potency, µM (doses to about 41.8 µM), inactives show at the highest dose activity change, negative = inhibition, usual class: inhibitors. 340,000 compounds, 3.4% hits; also: potency is read from the fitted curve at half-maximal effect
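Infectious HCVcc-Cre (~0.5 moi) was added to cells just after compound, with cells seeded 4 h earlier at 1,000 per well. Luciferase activity after 44 h culture reported infection; substrate was incubated 15 min at room temperature before reading.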
LASV entry inh: blocks Lassa virus binding to or entry into cells. Potency, µM (titrated, usually from 37.9 µM), without a hit: top-dose activity change, negative = inhibition, actives largely listed as inhibitors. Lassa virus pseudotype entry inhibition, cell reporter. 300,000 compounds, 1.2% hits. AID 540256; calls by dose curve; tested in HEK293 cells; also: potency is read from the fitted curve at half-maximal effect; nearly all actives have a fitted effect of over 50% in size
Pf growth 48h: inhibits P. falciparum growth in the first generation, 48 h. 310,000 compounds, 5.9% hits. Potency, µM (series often up to 28.7 µM), for the others: top-dose activity change, negative = inhibition, most hits filed as inhibitors. P. falciparum luciferase growth in erythrocytes, 48 h; also: potency is read from the fitted curve at half-maximal effect
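First compound was added to culture medium, then infected red cells at 0.1% parasitemia and 2% hematocrit (final). After incubation at 37 C under 5% CO2, luciferase detection reagent was dispensed and light output recorded.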
Pf growth 96h: P. falciparum growth inhibition at 96 hours. 320,000 compounds, 6.9% hits. AID 504834. P. falciparum luciferase reporter growth, 96 h. Potency, µM (top dose mostly 28.7 µM), inactives show at the highest dose activity change, negative = inhibition, actives largely listed as inhibitors; also: potency is read from the fitted curve at half-maximal effect
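P. falciparum expressing integrated firefly luciferase grown in erythrocytes (2% hematocrit, 0.05% parasitemia final) with compounds for 96 hours at 37 C, 5% CO2. Growth inhibition read as loss of luminescence after adding luciferase detection reagent.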
HCMV antiviral: human cytomegalovirus inhibition; HFF cells, HCMV-luciferase reporter, 72 h; stronger effect = lower value; activity change, negative = inhibition, % at 57.5 µM; 410,000 compounds, 4.5% hits; AID 1259415; in the data active = activity change below about -60%; inconclusive = no clear call, values can overlap the other calls; inactive = above about -39%
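After 16 h attachment at 37C, HFF cells received test compound and HCMV-luciferase (1 PFU/cell); reporter luminescence read 72 h later, data normalized against buffer-only and known inhibitor Salinomycin.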
MARV entry inh: blocks Marburg virus binding to or entry into cells | Marburg virus pseudotyped entry inhibition, cell reporter | Potency, µM (series often up to 37.8 µM), for the others: top-dose activity change, negative = inhibition, actives largely listed as inhibitors | 300,000 compounds, 1.8% hits | AID 540276; calls by dose curve; tested in HEK293 cells; also: potency is read from the fitted curve at half-maximal effect
Numbers without * were called inactive; ? = inconclusive; . = not tested or not shown; [ ] = another dose, or the depositor's remark. Unless noted, calls follow the shape of the dose curve; as a rule, active = well fitted inhibition curve with a large enough effect; inconclusive = small, poorly fitted or top-dose-only effect, or another doubt; inactive = no such curve, though single readings can be large or run the other way. % is scaled to controls: 0 for no effect and ±100 for the full control effect.

SMILES	HCV inhibitor	LASV entry inh	Pf growth 48h	Pf growth 96h	HCMV antiviral	MARV entry inh
Cc1ccc(CNC(=O)C2CCN(S(=O)(=O)c3ccc4c(c3)CC(C)N4C(=O)C3CCC3)CC2)o1 (stereo unspecified)	-19.8%	.	?	?	-24.1	.
C=CCN(CC=C)Cc1cc(=O)oc2cc(C)c(C)cc12	.	.	.	.	1.3	?
Cc1ccn2c(C(=O)CSc3ccccc3Cl)c(C)nc2c1	-22.5%	?	3.7µM*	?	-20.7	?
COc1cc(CN2CCc3nc(N4CCN(c5ccccn5)CC4)ncc3C2)cc(OC)c1OC	.	?	.	.	-63.4*	.
COc1ccc(Cl)cc1NC(=O)c1nn(-c2ccc(C)cc2)c(=O)n(C)c1=O	.	?	.	.	6.8	.
O=C(NCc1ccccn1)c1ccc2c(=O)n3nc(Nc4ccccc4)sc3nc2c1	-25.4%	.	11.6%	?	8.6	.
COc1ccc(Cl)cc1C(=O)NNC(=O)CSc1nncn1C	11.0%	13.8%[46.1 µM]	.	.	-90.6*	16.3%[46.1 µM]
C=CCC1(CC=C)CCCN1C(=O)CC1C(=O)NCCN1Cc1cccc(OC)c1 (stereo unspecified)	9.5%	-13.8%	?	-19.8%	-23.8	-1.8%[46.1 µM]
COc1cc(/C=N\Nc2nncn2N)ccc1OC(C)=O	22.3%	?	37.6%	0.928µM*	-7.9	?
O=C(C[C@H]1C[C@H](C(=O)N2CCCCC2)[C@@]2(CCc3ccccc3)c3[nH]c4ccc(Cl)cc4c3CCN2C1=O)NCc1cccc(C(F)(F)F)c1	-2.6%	.	.	.	4.9	-0.2%
CC(C)C(=O)c1cn(CC(=O)NCc2ccco2)c2ccccc12	-5.0%	7.4%	8.4%	?	47.8	0.4%
FC(F)(F)c1cc(Cl)c2nc(-c3ccco3)c(Cc3ccccc3C(F)(F)F)n2c1	.	.	.	.	-66.0*	.
CN1CCN(Cc2c(C(=O)N/N=C/c3cccc(Br)c3)nnn2-c2nonc2N)CC1	8.7%	.	?	26.1%	-60.1*	.
O=S(=O)(c1cccc(F)c1)N1CCN(c2ncnc3scc(-c4ccc(F)cc4)c23)CC1	?	?	?	?	-28.5	?
NC(=O)C12NC(Cc3ccccc31)c1ccccc12 (stereo unspecified)	.	.	.	.	23.8	.
Cc1ccc(NC(=O)c2cc(C)n(-c3ccccc3)c2C)cc1	?	2.82µM*	-74.3%	-98.7%	-93.0*	2.24µM*
Cc1ccc(-c2nc(-c3cccnc3)sc2CC(=O)Nc2ccc3nc(C)sc3c2)cc1	13.9%	-24.7%	?	13.1µM*	-38.6	?
O=C(Nc1cccc(O)c1)c1cccc(S(=O)(=O)Nc2cccc(O)c2)c1	-13.8%	-28.5%[46.1 µM]	0.6%	1.85µM*	-3.1	11.9%[46.1 µM]
O=C(Nc1nc2ccc(F)cc2s1)C1=COCCO1	-13.0%	2.82µM*	58.7%	96.8%	4.1	?
N=C1c2ccccc2CN1c1ccc(N2CCOCC2)c(S(=O)(=O)Nc2ccc(Cl)cc2)c1	.	.	?	9.28µM*	-34.8	.
Cc1nc2ccccc2c2oc(C(=O)NCc3ccc4c(c3)OCO4)cc12	8.91µM*	.	4.9%	?	?	.
CCN1/C(=C\C(C)=O)Sc2ccc(OC)cc21	-4.8%	-5.5%	.	-25.2%	.	-0.1%
COC(=O)c1ccc(CSc2nc3c(cnn3-c3ccc(Cl)cc3)c(=O)[nH]2)o1	4.5%	?	0.6%	6.57µM*	-11.9	-1.0%
CC[C@H](C)[C@H](NC(=O)OCc1ccccc1)C(=O)OCC(=O)N1CCN(c2ccc(OC)cc2)CC1	12.6µM*	.	.	.	30.9	.
CC(=O)Nc1ccc(NS(=O)(=O)c2cc(-c3cnc(C4CC4)o3)ccc2C)cc1	-19.4%	.	?	-1.6%	14.4	.
CCC(CC)C(C(=O)NC1CCCCC1)N1C(=O)C(=O)c2ccccc21 (stereo unspecified)	.	.	.	.	3.4	.
CCOC(=O)N1CCC(n2c(SCC(=O)N3CCC(C)CC3)nc3ccccc3c2=O)CC1	12.6µM*	?	10.4µM*	4.65µM*	?	-65.5%
Cc1ccc(C(=O)n2c(-c3ccccc3)cnc2SCC(=O)Nc2ccccc2)cc1	-5.5%	0.5%	71.3%	252.6%	-74.3*	?
CCN(CC)c1ccc(/C=N/NC(=S)NCc2ccccc2)cc1	-10.7%	?	13.1µM*	9.28µM*	-4.5	?

Screening results as filed in PubChem BioAssay.
